# Source: PubChem (The Scripps Research Institute Molecular Screening Center)
# A selection: hits, their analogues and other compounds. The true share with any hit is near 2.8%.
# PAFAH1B3 inh = PAFAH1B3 enzyme inhibitors, primary screen, biochemical, fluorescence polarization, human. Platelet-activating factor acetylhydrolase IB subunit alpha1 (Homo sapiens), Q15102. recombinant PAFAH1B3, FP-rhodamine probe. inhibition, % at 3.39 µM. 0.28% of 340,000 active. AID 492972, 2010;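 active = inhibition above the screen-wide average of all tested compounds plus 3 SD, cut at about 25% in these data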
# Target sequence (Q15102 whole entry, looked up): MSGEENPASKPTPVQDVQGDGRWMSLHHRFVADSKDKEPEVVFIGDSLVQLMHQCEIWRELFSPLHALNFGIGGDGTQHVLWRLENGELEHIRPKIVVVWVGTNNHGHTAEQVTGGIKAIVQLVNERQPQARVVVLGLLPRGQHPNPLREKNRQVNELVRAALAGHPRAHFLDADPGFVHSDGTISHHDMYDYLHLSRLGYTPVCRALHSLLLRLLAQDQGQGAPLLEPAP
# PAFAH1B2 inh = PAFAH1B2 enzyme inhibitors, primary screen, biochemical, fluorescence polarization, human | recombinant PAFAH1B2, FP-rhodamine activity probe | inhibition, % at 3.39 µM | Platelet-activating factor acetylhydrolase IB subunit alpha2 (Homo sapiens), P68402 | 1.2% of 340,000 active;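 active = inhibition above the mean of all tested compounds plus 3 SD, cut at about 24% in these data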
# Target sequence (P68402 whole entry, looked up): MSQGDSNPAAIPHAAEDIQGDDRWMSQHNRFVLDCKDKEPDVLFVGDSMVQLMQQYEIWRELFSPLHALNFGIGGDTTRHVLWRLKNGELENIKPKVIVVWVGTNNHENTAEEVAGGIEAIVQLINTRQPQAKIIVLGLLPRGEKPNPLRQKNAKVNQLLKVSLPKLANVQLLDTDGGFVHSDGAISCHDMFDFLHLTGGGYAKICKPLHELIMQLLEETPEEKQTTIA
# PAFAH2 FP inh = PAFAH2 enzyme inhibitors, primary screen, biochemical, fluorescence polarization, human; Platelet-activating factor acetylhydrolase 2, cytoplasmic (Homo sapiens), Q99487; inhibition, % at 3.39 µM; recombinant PAFAH2, FP-rhodamine activity probe; 0.99% of 340,000 active;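 active = inhibition above the mean over all tested compounds plus 3 SD, cut at about 30% in these data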;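 also: inhibitors block probe labeling of enzyme so polarization drops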
# DAGLB inh = DAGLB lipase inhibitors, primary screen, biochemical, fluorescence, HTS. Diacylglycerol lipase-beta (Homo sapiens), Q8NCG7. HEK293T DAGLB membrane lysate, EnzChek fluorogenic substrate. inhibition, % at 5.17 µM. 0.059% of 340,000 active; in the data active = inhibition above about 34%
# pPAFAH inh = pPAFAH enzyme inhibitors, primary screen, biochemical, fluorescence polarization, human; Platelet-activating factor acetylhydrolase (Homo sapiens), Q13093; recombinant pPAFAH, FP-rhodamine probe fluorescence polarization; inhibition, % at 3.39 µM; 1.5% of 330,000 active;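 active = inhibition above the mean inhibition across the screen plus 3 SD, cut at about 25% in these data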;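 also: inhibitors block binding of the rhodamine activity-based probe so polarization drops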
# HTRA1 inhibitor = HTRA1 serine protease inhibitors, primary screen, biochemical, fluorescence polarization, HTS | recombinant HTRA1, FP-rhodamine activity-based probe | 0.5% of 340,000 active | inhibition, % at 5.96 µM | Q92743; in the data active = inhibition above about 36%
# Hits are given with their value; . = inactive; / = no result given.
SMILES,PAFAH1B3 inh,PAFAH1B2 inh,PAFAH2 FP inh,DAGLB inh,pPAFAH inh,HTRA1 inhibitor
c1ccc2nc(-c3ccc4c(c3)OCO4)ccc2c1,.,.,.,.,.,.
C/C(=N\NC(=O)c1c[nH]c2ccccc12)c1ccccn1,.,.,.,.,.,.
COc1ccc(OC)c(Nc2ccc(Nc3cc(OC)ccc3OC)nn2)c1,.,.,.,.,30.4,.
N#CCCN(C(=O)COC(=O)c1ccc2c(=O)n3c(nc2c1)CCC3)c1ccc(F)cc1,.,.,.,.,.,.
CC(=O)Nc1ccc(NC(=O)c2cc(=O)c3ccccc3o2)cc1,.,.,.,.,27.7,.
CC(C)C(CCNCc1ccccn1)c1ccc(Cl)cc1 (stereo not drawn),35,45,45,.,.,.
CC1=NOC(=O)/C1=C/c1ccc(-c2ccc(Cl)cc2)o1,.,.,32,.,.,.
COc1ccccc1NS(=O)(=O)c1ccc(N/N=C/c2ccccc2OCC(=O)O)c([N+](=O)[O-])c1,.,.,.,.,29,.
Nc1ncccc1C(=O)OCC(=O)N1CCN(S(=O)(=O)c2ccc(Cl)cc2)CC1,.,24.2,.,.,.,.
Cn1c(CCNC(=O)c2ccco2)nc2cc(NS(=O)(=O)c3ccc(Cl)cc3)ccc21,.,25,.,.,.,.
COc1cc(OC)c(OC)cc1CNC(=O)c1cccc(S(=O)(=O)N2CCc3ccccc3C2)c1,.,.,.,.,/,.
N=C1C(c2nc3ccccc3s2)=C(O)CN1Cc1ccccc1,.,.,.,.,.,.
CCOc1ccc(N(CC(=O)N2CCCC2)S(=O)(=O)c2ccc(Cl)cc2)cc1,.,.,.,.,.,.
CN1C(=O)Cc2cc(S(=O)(=O)N3CCN(c4cccc(C(F)(F)F)c4)CC3)ccc21,.,.,.,.,.,.
CC1(C)CC(NC(=O)c2cccc(S(=O)(=O)Nc3cccc(Cl)c3)c2)CC(C)(C)N1,.,.,.,.,27,.
C/C=C/C(=O)OCC(=O)Nc1ccc(OC)c(OC)c1,.,.,.,.,.,.
c1coc(-c2cnc3ccccc3n2)c1,/,/,/,.,/,.
COc1cc(/C=C2/C(=O)c3cccc([N+](=O)[O-])c3C2=O)c(Br)cc1O,40,.,40,.,32,.
Cc1ccc(NS(=O)(=O)c2ccc(C(=O)NCCCN3CCCC3=O)cc2)cc1C,.,.,.,.,31,.
CC(C)C(NS(=O)(=O)c1cccc(C(F)(F)F)c1)C(=O)N1CCc2ccccc2C1 (stereo not drawn),.,26,.,.,.,.
COc1ccc(CN(C)C(=O)CCC(=O)N2CCN(S(=O)(=O)c3ccc(Cl)cc3)CC2)c(OC)c1,.,26.6,.,.,/,.
O=C(c1ccc(=O)[nH]n1)N1CCN(S(=O)(=O)c2cccc(F)c2)CC1,34,.,34,.,/,.
CCCc1cc(=O)oc2cc(C)c(CN3CCCC3)c(O)c12,.,.,.,.,25,.
NC(=O)c1ccsc1NC(=O)COC(=O)/C=C/c1ccccc1,.,.,.,.,.,.
CCCCSc1nnc(-c2ccccc2N)c(=O)[nH]1,.,.,.,.,.,.
SMILES,PAFAH1B3 inh,PAFAH1B2 inh,PAFAH2 FP inh,DAGLB inh,pPAFAH inh,HTRA1 inhibitor
O=C(O)C1(c2ccccc2)CCN(S(=O)(=O)c2ccc(F)c(F)c2)CC1,.,27,.,.,.,.
Cc1ccc2c(cnn2C(=O)CCC(=O)N2CCCCC2C)c1 (stereo not drawn),.,.,.,.,.,.
S=C(NCCc1ccc(Cl)cc1)NC1CCCC1,.,27,.,.,.,.
Cc1ccc(Oc2ccc(OCC(=O)OC3CCS(=O)(=O)C3)cc2)cc1 (stereo not drawn),/,/,/,/,31,/
CNC(=O)C[C@H]1C(=O)N(CCc2ccccc2)C[C@@H]1CSC,/,/,/,.,/,.
COc1ccc(NS(=O)(=O)c2ccc(OC)c(NC(=O)CCC3CCCC3)c2)cc1,.,.,.,.,27,.
COC(=O)c1ccc(CNC(=O)COC(=O)CCC2CCCC2)cc1,.,.,.,.,25,.
COc1cccc(C2Nc3ccc4ccccc4c3C3=C2C(=O)CCC3)c1O (stereo not drawn),.,.,.,.,.,.
CC(OC(=O)C1=COCCO1)C(=O)Nc1ncc(Cl)cc1Cl (stereo not drawn),.,47,.,.,/,.
Cc1ccc(S(=O)(=O)N2CCN(C(=O)N(c3ccccc3)c3ccccc3)CC2)cc1,.,26,.,.,.,.
Cc1cc(NC(=O)c2cnn3c(C(F)F)cc(-c4ccccc4)nc23)no1,.,.,.,.,.,.
Cc1ccccc1NS(=O)(=O)c1ccc(C(=O)NCC(c2ccco2)N(C)C)cc1 (stereo not drawn),.,.,.,.,30.1,.
O=C(c1cccnc1)N1CCN(c2ccc3ccccc3n2)CC1,.,.,.,.,.,.
O=C1OC(c2ccco2)=N/C1=C\c1ccc(-c2cccc(C(F)(F)F)c2)o1,.,.,.,.,27,.
COc1ccc(S(=O)(=O)NCC(=O)N(CC(=O)NCc2ccccc2)Cc2ccco2)cc1,.,.,.,.,.,.
CC(OC(=O)C1=COCCO1)C(=O)NC1CCCC(C)C1C (stereo not drawn),/,/,/,.,/,.
O=C(N[C@@H](Cc1ccc(Br)cc1)C(=O)O)OCC1c2ccccc2-c2ccccc21,.,70,.,.,.,.
COc1ccc(OC)c(CCNC(=O)c2ccc(CS(=O)(=O)c3ccc(Br)cc3)o2)c1,.,27,.,.,.,.
Cc1ccc([N+](=O)[O-])cc1-c1ccc(/C=C(\C#N)c2[nH]nc(N)c2C#N)o1,.,.,.,.,30,.
O=C(c1cc(-c2ccc(Br)cc2)nc2ccccc12)N1CCN(c2ccccc2O)CC1,.,.,.,.,.,.
CC1CCc2c(sc(NC(=O)c3cccn3C)c2C(N)=O)C1 (stereo not drawn),.,.,.,.,29,.
Cc1ccc(S(=O)(=O)Oc2cccc([N+](=O)[O-])c2)cc1,.,25,.,.,/,.
CCn1cnc2cc(NCc3ccc(Br)cc3)ccc21,/,/,/,/,.,/
O=C(COC(=O)c1cc(-c2ccco2)nc2ccccc12)NCc1ccccc1,.,.,.,.,34,.
O=C(COc1ccccc1)N1CCN(S(=O)(=O)c2ccc(Cl)cc2)CC1,.,30.6,.,.,.,.
O=C(c1ccc([N+](=O)[O-])cc1)N1CCSC1c1ccc(Cl)cc1 (stereo not drawn),.,29,.,.,.,.
COc1ccc(C(=O)OCC(=O)Nc2ccc(F)c(F)c2)cc1OC,.,.,82,.,30,.
COc1ccc(C2CC(c3cccs3)=NN2C(=O)CSc2nc(=O)n3cc(C)ccc3n2)cc1 (stereo not drawn),.,.,.,.,.,.
O=C(C=Cc1ccc2c(c1)OCO2)c1ccccc1,.,.,.,.,/,.
